Reference: PubChem BioAssay (Tox21)
Values joined by “and” are separate entries in the source; they are usually repeats but may differ in a detail not shown here. Identical values can stand only once. Inconclusive results are not listed. Entries that show only a call come without a potency. Where a structure was tested more than once in an assay, its records may differ in their call. Active and inactive are the calls of the source. Unless noted, the call rests on the fitted dose curve; in most records, active means well fitted curve in the direction sought with a large enough effect in the repeat runs; inconclusive means weak or mixed curves; inactive means no such curve, though single readings can be large; an effect the other way counts as inactive or inconclusive.

Legend:
[1] = A CellTox Green Cytotoxicity Assay to monitor cytotoxicity in HepG2 cells - 8 hour (AID 1224890); further: nearly all actives have a fitted effect of over 45% in size; further: potency means the concentration at half of the fitted maximal effect
In short: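 HepG2 cells were seeded together with the CellTox Green dye at 600 cells/well, left 5 h at 37 C/5% CO2, then given compounds in DMSO. Fluorescence from dye bound to dead-cell DNA was read repeatedly over 40 h of treatment at 37 C.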

[2] = qHTS assay to identify small molecule antagonists of the estrogen receptor alpha (ER-alpha) signaling pathway using the BG1 cell line in the presence of 0.1 nM 17-beta-estradiol - cell viability counter screen (AID 1259241); further: nearly all actives have a fitted effect of over 40% in size; further: potency means the concentration at half of the fitted maximal effect
In short: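 In this screen, hormone-deprived VM7Luc4E2 cells were seeded at 4,000 per well, dosed with compound and 0.1 nM estradiol final, and incubated 22 hr at 37C and 5% CO2; fluorogenic live-cell protease signal reported viability.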

[3] = qHTS assay to identify small molecule antagonists of the androgen receptor (AR) signaling pathway using the MDA cell line in the presence of 0.5 nM R1881 - cell viability counter screen (AID 1259242); further: nearly all actives have a fitted effect of over 45% in size
In short: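 MDA-kb2 cells (human breast carcinoma, stably carrying MMTV-luciferase reporter) were exposed to compounds with 0.5 nM R1881 (final) for 16 hr at 37C, 0% CO2; viability then read as live-cell protease fluorescence (CellTiter-Fluor, 30 min) in the same wells.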

[4] = target: Estrogen receptor (Homo sapiens) (UniProt P03372); assay: qHTS assay to identify small molecule antagonists of the estrogen receptor alpha (ER-alpha) signaling pathway using the BG1 cell line in the presence of 0.1 nM 17-beta-estradiol (AID 1259244); further: nearly all actives have a fitted effect of over 50% in size; further: potency means the concentration at half of the fitted maximal effect
Sequence of Estrogen receptor (Homo sapiens) (P03372 whole entry, looked up): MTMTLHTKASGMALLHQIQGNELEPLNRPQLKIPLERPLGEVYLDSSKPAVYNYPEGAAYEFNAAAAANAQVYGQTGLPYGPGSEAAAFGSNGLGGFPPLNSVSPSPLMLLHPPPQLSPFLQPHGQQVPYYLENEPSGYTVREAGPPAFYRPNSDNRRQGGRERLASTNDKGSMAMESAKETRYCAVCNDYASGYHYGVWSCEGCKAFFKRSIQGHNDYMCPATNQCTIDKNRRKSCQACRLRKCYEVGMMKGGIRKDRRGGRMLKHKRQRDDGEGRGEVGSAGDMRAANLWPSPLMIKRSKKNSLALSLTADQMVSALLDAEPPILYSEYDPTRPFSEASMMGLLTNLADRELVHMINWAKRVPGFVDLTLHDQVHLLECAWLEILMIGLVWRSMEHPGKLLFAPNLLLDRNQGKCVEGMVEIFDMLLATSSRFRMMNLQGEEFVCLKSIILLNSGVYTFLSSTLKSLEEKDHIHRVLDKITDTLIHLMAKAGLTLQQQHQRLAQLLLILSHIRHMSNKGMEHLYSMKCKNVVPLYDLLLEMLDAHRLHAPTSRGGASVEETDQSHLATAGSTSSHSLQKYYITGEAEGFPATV
In short: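 VM7Luc4E2 cells (endogenous full-length ER-alpha, stable 4xERE-luciferase) were grown 5 days in phenol red-free medium with charcoal-stripped FBS, then exposed 22 h at 37C to compounds plus 0.1 nM (final) 17beta-estradiol; ONE-Glo luminescence read-out.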

[5] = qHTS assay to identify small molecule phospholipidosis (PLD) inducers (AID 1259344; active means well fitted curve in the direction sought with a large enough effect; an effect the other way counts as inactive or inconclusive)
In short: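 Quantitative HTS in HepG2: compound plus LipidTOX Red dye for 24 h, paraformaldehyde fixation with Hoechst 33342, widefield high-content imaging; amiodarone as positive and DMSO as negative control.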

[6] = qHTS assay to identify small molecule HDAC inhibitors (AID 1259364); further: nearly all actives have a fitted effect of over 45% in size; further: potency means the concentration at half of the fitted maximal effect
In short: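 Wild-type HCT-116 cells were plated overnight, exposed to compounds for 2 h at 37 °C, then given HDAC-Glo class I/II luminogenic reagent for 30 min at room temperature before luminescence was read.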

[7] = qHTS assay to identify small molecule HDAC inhibitors - cell viability counter screen (AID 1259365); further: series mostly up to about 92 µM; nearly all actives have a fitted effect of over 50% in size
In short: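 Measured quantity is CellTiter-Glo luminescence from wild-type HCT-116 cells after compound incubation of 2hr at 37C, 5% CO2; reagent developed 30min at room temperature.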

[8] = qHTS assay to identify small molecule agonists of the sonic hedgehog signaling (Shh) pathway - cell viability counter screen (AID 1259366); further: nearly all actives have a fitted effect of over 50% in size; further: potency means the concentration at half of the fitted maximal effect
In short: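 In quantitative high-throughput format, 3T3 Gli1-Luc cells were exposed to compounds for 24hr and multiplexed for viability using CellTiter-Fluor, incubated 1hr at 37C before the fluorescence read.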

[9] = qHTS assay to identify small molecule agonists of the sonic hedgehog signaling (Shh) pathway (AID 1259368; calls by dose curve; further: series mostly up to about 92 µM; nearly all actives have a fitted effect of over 15% in size)
In short: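 NIH/3T3-derived 3T3Gli1-Luc cells carrying a stably integrated Gli1 response element–firefly luciferase reporter were plated, left 4 hr at 37 C, then given compounds in DMSO for 24 hr. Luminescence was read 30 min after adding luciferase reagent.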

[10] = qHTS assay to identify small molecule antagonists of the sonic hedgehog signaling (Shh) pathway (AID 1259369; calls by dose curve; further: nearly all actives have a fitted effect of over 45% in size; further: potency means the concentration at half of the fitted maximal effect)
In short: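 NIH/3T3-derived 3T3Gli1-Luc cells with stably integrated Gli1-Luc reporter were preincubated 4hr at 37 C, then given compounds in DMSO plus Shh conditioned medium and incubated 24hr. Firefly luciferase luminescence read after 30min reagent at room temperature.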

[11] = qHTS assay to identify small molecule agonists of the androgen receptor (AR) signaling pathway in the presence of an antagonist - cell viability counter screen (AID 1259379); further: nearly all actives have a fitted effect of over 25% in size; further: potency means the concentration at half of the fitted maximal effect
In short: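 MDA-kb2 human breast carcinoma cells (stable MMTV-luciferase, AR/GR responsive) were seeded 3,000 cells/well, pre-incubated 5 hr at 37C without CO2, then given 3.0uM nilutamide and compounds at 15 concentrations for 16 hr. Viability was read by CellTiter-Fluor fluorescence.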

[12] = qHTS assay to identify small molecule agonists of the estrogen receptor beta (ER-beta) signaling pathway - cell viability counter screen (AID 1259380); further: nearly all actives have a fitted effect of over 30% in size
In short: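 ER-beta-UAS-bla HEK293T cells in medium with 2% charcoal-stripped FBS were preincubated 6 hr at 37C, dosed with compound in DMSO for 16 hr, then after the bla read, CellTiter-Glo was added for 30 min at room temperature; luminescence recorded.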

[13] = qHTS assay to identify small molecule antagonists of the estrogen receptor beta (ER-beta) signaling pathway - cell viability counter screen (AID 1259382); further: series mostly up to about 92 µM; nearly all actives have a fitted effect of over 55% in size
In short: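 ER-beta-UAS-bla HEK293T cells (2,000/well, 2% charcoal-stripped FBS) were pre-incubated 6 hr at 37C, then given compound plus 1nM final 17-beta-estradiol for 16 hr. Viability was read in the same wells by CellTiter-Glo luminescence after 30 min at room temperature.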

[14] = target: Estrogen receptor (Homo sapiens) (UniProt P03372); assay: qHTS assay to identify small molecule agonists of the estrogen receptor alpha (ER-alpha) signaling pathway in the presence of an antagonist (AID 1259383; calls by dose curve; further: top concentration of the series differs between compounds; nearly all actives have a fitted effect of over 15% in size)
In short: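 VM7Luc4E2 cells (endogenous full-length ER-alpha, 4×ERE-luciferase) were precultured 5 days in phenol red-free medium with 10% charcoal-stripped FBS, given 10.0nM ICI-182,780 (final), then treated with compounds at 15 concentrations for 22hr at 37C; luminescence read with ONE-Glo.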

[15] = target: Androgen receptor (Homo sapiens) (UniProt P10275); assay: qHTS assay to identify small molecule antagonists of the androgen receptor (AR) signaling pathway using the MDA cell line in the presence of 0.5 nM R1881 (AID 1259243); further: nearly all actives have a fitted effect of over 50% in size
Sequence of Androgen receptor (Homo sapiens) (P10275 whole entry, looked up): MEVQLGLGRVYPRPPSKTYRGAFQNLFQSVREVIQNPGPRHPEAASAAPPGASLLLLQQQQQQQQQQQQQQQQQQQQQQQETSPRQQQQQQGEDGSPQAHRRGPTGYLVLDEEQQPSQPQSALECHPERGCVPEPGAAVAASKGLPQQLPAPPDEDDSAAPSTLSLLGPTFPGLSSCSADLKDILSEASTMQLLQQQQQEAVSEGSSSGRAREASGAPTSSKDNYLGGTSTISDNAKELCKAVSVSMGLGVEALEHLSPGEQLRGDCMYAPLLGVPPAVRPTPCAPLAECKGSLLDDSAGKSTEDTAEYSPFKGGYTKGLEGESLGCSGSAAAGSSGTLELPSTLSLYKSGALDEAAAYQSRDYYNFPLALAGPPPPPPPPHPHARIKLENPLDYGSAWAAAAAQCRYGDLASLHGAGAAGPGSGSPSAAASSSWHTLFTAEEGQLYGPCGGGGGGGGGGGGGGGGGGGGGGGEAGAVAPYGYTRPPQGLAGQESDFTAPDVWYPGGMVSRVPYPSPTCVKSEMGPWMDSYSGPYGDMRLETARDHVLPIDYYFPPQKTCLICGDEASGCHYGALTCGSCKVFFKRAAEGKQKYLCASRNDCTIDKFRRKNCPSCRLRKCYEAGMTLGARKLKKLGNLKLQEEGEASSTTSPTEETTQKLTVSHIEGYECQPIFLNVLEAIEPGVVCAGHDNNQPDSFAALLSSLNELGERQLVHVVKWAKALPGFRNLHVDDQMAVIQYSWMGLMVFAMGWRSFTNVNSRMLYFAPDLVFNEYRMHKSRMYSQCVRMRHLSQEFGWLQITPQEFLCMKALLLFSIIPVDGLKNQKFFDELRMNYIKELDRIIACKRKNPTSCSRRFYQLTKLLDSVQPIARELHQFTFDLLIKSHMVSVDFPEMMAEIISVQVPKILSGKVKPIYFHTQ
In short: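 MDA-kb2 human breast carcinoma cells carrying an MMTV-luciferase reporter (AR- and GR-responsive) were plated, rested 5 hr at 37C, dosed with compounds, then stimulated with 0.5 nM R1881 (final) for 16 hr; luminescence was read after ONE-Glo.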

[16] = target: Estrogen receptor beta (Homo sapiens) (UniProt Q92731); assay: qHTS assay to identify small molecule agonists of the estrogen receptor beta (ER-beta) signaling pathway (AID 1259377; active means well fitted activation curve with a large enough effect in the signal ratio in the repeat runs, not every such curve was filed as active; the % refers to the signal ratio; further: potency means the concentration at half of the fitted maximal effect)
Sequence of Estrogen receptor beta (Homo sapiens) (Q92731 whole entry, looked up): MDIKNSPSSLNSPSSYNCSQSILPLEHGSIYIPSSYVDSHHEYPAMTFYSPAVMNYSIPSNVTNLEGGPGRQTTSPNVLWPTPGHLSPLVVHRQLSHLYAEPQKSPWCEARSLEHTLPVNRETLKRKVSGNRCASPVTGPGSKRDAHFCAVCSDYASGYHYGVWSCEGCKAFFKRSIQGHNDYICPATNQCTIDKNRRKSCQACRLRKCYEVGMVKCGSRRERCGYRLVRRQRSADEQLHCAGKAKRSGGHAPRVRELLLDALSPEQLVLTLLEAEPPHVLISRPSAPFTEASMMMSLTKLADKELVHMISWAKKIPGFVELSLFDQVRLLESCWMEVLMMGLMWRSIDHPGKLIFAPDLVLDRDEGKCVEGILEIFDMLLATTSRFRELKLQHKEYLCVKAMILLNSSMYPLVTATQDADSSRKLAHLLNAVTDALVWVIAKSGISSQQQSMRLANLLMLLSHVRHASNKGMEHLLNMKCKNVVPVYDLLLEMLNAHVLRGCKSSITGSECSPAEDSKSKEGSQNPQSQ
In short: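 Reporter cells (HEK293T, ER-beta-UAS-bla) receive compounds or DMSO after a 6 hr pre-incubation. They then incubate 16 hr at 37C/5% CO2, and fluorescence from LiveBLAzer B/G substrate is measured after 2 hours at room temperature.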

[17] = target: Estrogen receptor beta (Homo sapiens) (UniProt Q92731); assay: qHTS assay to identify small molecule antagonists of the estrogen receptor beta (ER-beta) signaling pathway (AID 1259378; active means well fitted inhibition curve with a large enough effect in the signal ratio in the repeat runs, not every such curve was filed as active; the % refers to the signal ratio)
In short: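 ER-beta-UAS-bla HEK293T cells in 2% charcoal-stripped FBS medium treated with compound plus 1nM final 17-beta-estradiol for 16 hr at 37C. Beta-lactamase reporter read by FRET substrate fluorescence after 2 hours at room temperature.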

[18] = target: Androgen receptor (Homo sapiens) (UniProt P10275); assay: qHTS assay to identify small molecule agonists of the androgen receptor (AR) signaling pathway in the presence of an antagonist (AID 1259381; calls by dose curve; further: nearly all actives have a fitted effect of over 15% in size)
In short: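 MDA-kb2 human breast carcinoma cells carrying an MMTV-luciferase reporter (AR- and GR-responsive) were treated with compounds at 15 concentrations plus 3.0uM final nilutamide for 16hr at 37C without CO2; luminescence was read after ONE-Glo addition.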

[19] = qHTS assay to identify small molecule agonists or antagonists of the thyroid stimulating hormone receptor (TSHR) signaling pathway - wild type cell line counter screen (AID 1259384; calls by dose curve)
In short: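 Wild-type Hek293 cells, 800/well, 18 h at 37C, then compound with Ro20-1724 for 30 min RT. cAMP by HTRF (cAMP-d2/anti-cAMP cryptate), 1 h RT, fluorescence read. 15 concentrations, triplicates.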

[20] = qHTS assay to identify small molecule antagonists of the sonic hedgehog signaling (Shh) pathway - cell viability counter screen (AID 1259367); further: nearly all actives have a fitted effect of over 55% in size
In short: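 Seed 3T3 Gli1-Luc cells at 2,000 per well; incubate 4 hr; add compound in DMSO, then conditioned medium; incubate at 37C with 5% CO2; add CellTiter-Fluor after 23 hr; read fluorescence 1 hr later.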

| SMILES | Potency [1] | Potency [2] | Potency [3] | Potency [4] | outcome [5] | Potency [6] | outcome [7] | Potency [8] | outcome [9] | Potency [10] | Potency [11] | Potency [12] | Potency [13] | Potency [14] | outcome [15] | Potency [16] | Potency [17] | Potency [18] | outcome [19] | Potency [20] |
| --- | --- | --- | --- | --- | --- | --- | --- | --- | --- | --- | --- | --- | --- | --- | --- | --- | --- | --- | --- | --- |
| CCC(=O)O | inactive | inactive | inactive | inactive | inactive | inactive | inactive | inactive | inactive | inactive | inactive | inactive | inactive | inactive | – | – | – | – | – | – |
| NCCNCCNCCNCCN | inactive | inactive | inactive | – | inactive | inactive | inactive | inactive | inactive | inactive | – | inactive | inactive | – | inactive | inactive | inactive | inactive | inactive | – |
| CN(CCOc1ccc(CC2SC(=O)NC2=O)cc1)c1ccccn1 (configuration not stated) | inactive | inactive | inactive | inactive | inactive | 30.5 µM (active) and inactive | inactive | inactive | inactive | inactive | – | – | inactive | – | – | inactive | inactive | – | inactive | inactive |
| CC(=O)Nc1ccc(C(=O)O)cc1 | inactive | inactive | inactive | inactive | inactive | inactive | inactive | inactive | inactive | inactive | inactive | inactive | inactive | – | – | inactive | inactive | – | inactive | inactive |
| CCc1ccc(O)cc1 | inactive | inactive | inactive | – | – | inactive | inactive | inactive | inactive | inactive | inactive | inactive | inactive | – | inactive | inactive | inactive | inactive | inactive | inactive |
| NCCc1ccc(O)c(O)c1 | inactive | 34.5 µM (active) | inactive | 2.44 µM (active) | inactive | inactive | inactive | 24.4 µM (active) and inactive | inactive | 0.866 µM (active) | 54.6 µM (active) and inactive | inactive | inactive | inactive | – | inactive | inactive | – | – | – |
| CCCCOCCOCCOC(=O)CCCCC(=O)OCCOCCOCCCC | inactive | inactive | inactive | inactive | – | inactive | inactive | inactive | inactive | inactive | – | inactive | inactive | – | – | inactive | inactive | – | inactive | – |
| COCC(C)O (configuration not stated) | inactive | inactive | inactive | inactive | – | inactive | inactive | inactive | inactive | inactive | – | inactive | inactive | – | – | – | – | – | inactive | inactive |
| O=C(c1ccc(O)cc1)c1ccc(O)cc1O | inactive and 54.9 µM (active) | inactive | inactive | inactive | – | – | inactive | inactive | inactive | 55 µM (active) | inactive | inactive | inactive | – | – | 13.8 µM (active) and 12.2 µM (active) | – | – | inactive | inactive |
| CC[Si](OC(C)=O)(OC(C)=O)OC(C)=O | inactive | inactive | inactive | inactive | – | inactive | inactive | inactive | inactive | inactive | – | inactive | inactive | inactive | – | – | – | – | inactive | inactive |
| C=C(C)C(=O)OCCCCCC | inactive | inactive | inactive | inactive | – | inactive | inactive | inactive | inactive | inactive | – | inactive | inactive | inactive | – | – | – | – | inactive | inactive |
| OC1CCCC1 | inactive | inactive | inactive | inactive | – | inactive | inactive | inactive | inactive | inactive | inactive | inactive | inactive | – | – | inactive | inactive | – | inactive | inactive |
| CCC(C)C=O (configuration not stated) | inactive | inactive | inactive | inactive | – | inactive | inactive | inactive | inactive | inactive | inactive | inactive | inactive | – | – | 4.32 µM (active) and inactive | inactive | – | inactive | inactive |
| CCCCCCCCCCCCOCC1CO1 (configuration not stated) | inactive | inactive | inactive | inactive | – | inactive | inactive | inactive | inactive | inactive | inactive | inactive | inactive | – | – | inactive | inactive | – | inactive | – |
| C[C@@H](O)[C@H]1C(=O)N2C(C(=O)O)=C(S[C@@H]3CN[C@H](C(=O)N(C)C)C3)[C@H](C)[C@H]12 | inactive | inactive | inactive | – | inactive | inactive | inactive | inactive | inactive | inactive | inactive | inactive | inactive | – | – | inactive | inactive | – | inactive | inactive |
| OC[C@@H](O)[C@@H](O)[C@H](O)[C@@H](O)CO | inactive | inactive | inactive | inactive | – | inactive | inactive | inactive | inactive | inactive | inactive | inactive | inactive | inactive | – | – | – | – | inactive | inactive |
| CC(C)(C)C(=O)C1C(=O)c2ccccc2C1=O | inactive | 54.5 µM (active) | inactive | 61.1 µM (active) | – | inactive | inactive | inactive | inactive | 68.6 µM (active) | 60.5 µM (active) | inactive | inactive | inactive | – | inactive | – | – | inactive | – |
